Reference: PubChem BioAssay AID2401 (Southern Research Specialized Biocontainment Screening …, 2010)
Screen size: about 2,200 compounds; about 530 (24%) were called active. Only a sample is shown. Results with a measured potency or affinity are listed apart. Unmarked numbers belong to inactive results.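 The calls were made as follows: active = inhibition above a set limit at one or more concentrations of the dose series; inactive = inhibition under that limit at every dose.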

assay: nmpC-GFP reporter counter-screen in S. Typhimurium, dose response, counter-screen for PhoP regulon inhibitor project, Salmonella Typhimurium, GFP fluorescence (AID 2401); conditions: 4 h; series mostly up to 150 µM; inhibition: at the top concentration;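 also: S. typhimurium with Mg-insensitive nmpC-GFP reporter grown at 10 µM Mg2+; drop in reporter fluorescence reflects general culture growth inhibition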

Row | SMILES | inhibition [%]
1 | c1ccc(CN2CCN(c3nc(-c4ccccc4)nc(-n4ccnc4)n3)CC2)cc1 | -6.55
2 | CCCOC(=O)Oc1ccc2c(=O)c(Oc3cc(C)cc(C)c3)coc2c1 | -7.81
3 | Cc1ccccc1NC(=S)NC1CCN(Cc2ccccc2)CC1 | -15.9
4 | OC1(c2ccc3ccccc3c2)CCN(Cc2ccccc2)C1 (centres undefined) | 8.53
5 | O=C1c2cccc(OCC(=O)N3N=C(c4cccs4)CC3c3ccc(F)cc3)c2CCN1Cc1cccnc1 (centres undefined) | -8.74
6 | COc1ccc(O)c(/C=c2/sc3nc4cc(C)c(C)cc4n3c2=O)c1 | -18.9
7 | Cc1ccc2c(CN3CCC(C)CC3)cc(=O)oc2c1 | 2.64
8 | O=C(Cn1cnc2ccccc2c1=O)NCc1ccco1 | -11.4
9 | CCn1nc(C(=O)OC(C(=O)c2c[nH]c3ccccc23)c2ccccc2)c2ccccc2c1=O (centres undefined) | 14.3
10 | Cc1ccc(C)c(C(=O)NCc2ccncc2)c1 | -45.6
11 | CCOC(=O)c1ccc(N2CCN(c3ccc(F)cc3)CC2)c(NC(=O)Nc2cccc(OC)c2)c1 | -10.5
12 | CCN(CC)CCN(Cc1cc2cc3c(cc2[nH]c1=O)OCCO3)C(=O)NC1CCCCC1 | 11.3
13 | N#Cc1c(-c2ccccc2)ccn(Cc2cccc(Cl)c2)c1=O | 1.76
14 | CSc1nnc(NC(=O)CCc2ccccc2)s1 | 13.7
15 | O=C(CSc1nc(Nc2ccccc2)nc(N2CCOCC2)n1)Nc1ccc([N+](=O)[O-])cc1 | -22.3
16 | O=C(Nc1cc(C(F)(F)F)ccc1Cl)C(NCc1ccccc1)c1ccccc1 (centres undefined) | -23.9
17 | O=C(NC1CCCC1)c1ccc(Cl)s1 | 38.4
18 | O=C(NNc1nc(-c2ccccc2)cs1)c1ccccc1 | 10.6
19 | COc1ccc(C2=Nc3cccc4cccc(c34)N2)cc1 | 28
20 | CCN(CC)S(=O)(=O)c1ccc(C(=O)N2CCN=C2SCc2cccnc2)cc1 | -24.8
21 | Cc1cc(C)n2c(SCC(=O)NCc3ccco3)nnc2n1 | -24.8
22 | Cc1ccc2nc(-c3ccc(Br)o3)oc(=O)c2c1 | -1.76
23 | NC1=NC(=Nc2ccc(Br)cc2)c2ccccc21 | 19.6
24 | Cn1cnnc1SCC(=O)Nc1cccc(C(=O)O)c1 | -11.9
25 | Nc1c(C(=O)Nc2ccc(F)cc2)sc2nc(-c3ccco3)ccc12 | 31.4

Row | SMILES | inhibition [%]
26 | COc1ccc2nc(-c3ccccc3)cc(OC)c2c1 | -9.85
27 | Cc1cccc(-n2c(N)cc(=O)[nH]c2=S)c1 | 33.4
28 | COc1ccc(OCCSc2nnc(-c3ccc(OC)cc3)n2N)cc1 | -17.8
29 | CCOC(=O)N1CCN(S(=O)(=O)c2ccc(C(=O)NNc3nc4c(C)cc(C)cc4s3)cc2)CC1 | 38.3
30 | c1ccc2c(c1)CCN(c1ncnc3c1[nH]c1ccccc13)C2 | -20.7
31 | O=C(Nc1ccc(S(=O)(=O)N2CCCC2)cc1)c1ccc(CN2CCc3ccccc3C2)cc1 | -24.6
32 | O=C(C(=O)N1CCc2ccccc2C1)N1CCc2ccccc2C1 | -29.3
33 | Oc1ccc(NCc2ccccc2OCc2ccccc2F)cc1 | 11.3
34 | NC(=O)N1OCC2COc3ccc4ccccc4c3C21 (centres undefined) | 1.89
35 | Cc1ccc(NC(=O)COC(=O)C2(c3ccc(Cl)cc3)CCCC2)cc1 | -25.7
36 | COc1ccc(/C=C(\NC(=O)/C=C/c2ccco2)C(=O)NCCc2nc3ccccc3[nH]2)cc1 | 17.5
37 | C=CCOc1ccccc1CNCCCN1CCOCC1 | -23.9
38 | FC(F)(F)C1=CC(c2ccc(Br)cc2)=NCCN1 | 20.8
39 | CCCCC(=O)NCCNC(=O)c1cc(OCC(F)(F)F)ccc1OCC(F)(F)F | -16.7
40 | CCOc1ccc2c(c1)nc(SCC(=O)c1ccc(Br)s1)n2C | -16.9
41 | Cc1ccc(-c2csc(=S)n2CC(=O)OCC(=O)NCc2ccco2)cc1 | -20.7
42 | Cc1ccc2c(c1)[nH]c1c(N3CCN(Cc4ccccc4)CC3)ncnc12 | -14.5
43 | O=C(CN1CCN(Cc2ccccc2)CC1)c1c[nH]c2ccccc12 | 16.1
44 | CCc1nc(SCC(=O)N2CCCc3ccccc32)c2oc3ccccc3c2n1 | -22.8
45 | O=C(CCCOc1ccccc1)N1CCCc2ccccc21 | -6.41
46 | C/C(Nc1ccc(F)cc1)=C(/C#N)C(N)=O | -6.38
47 | CN(C)c1ccc(/C=N/c2cc(-c3ccccc3)nn2-c2ccccc2)cc1 | -1.68
48 | CCC(CC)C(=O)NCCc1ccc(OC)cc1 | -27.6
49 | CCOc1c(Br)cc(CNCc2cccs2)cc1OC | -6.47
50 | S=C(NCc1ccncc1)Nc1ccc(Cl)c(Cl)c1 | 14.8

Row | SMILES | inhibition [%]
51 | O=C(NC(NC(=S)Nc1ccc(Cl)c(Cl)c1)C(Cl)(Cl)Cl)c1ccco1 (centres undefined) | 16.2
52 | Cc1ccsc1/C=N/NC(=O)Cn1cnc2ccccc21 | 1.05
53 | Cc1cc(NC(=O)c2ccccc2-c2ccccc2)ccc1Br | -15.1
54 | CC1=CC2=NC(=O)/C(=C\c3cc(C)n(-c4ccc(F)cc4)c3C)C(=N)N2O1 | -12.6
55 | CC(=O)NCCOc1c(C)cc(S(N)(=O)=O)cc1C | -20.1
56 | O=C(NCCc1ccc(Cl)cc1)/C(=C/c1cccnc1)NC(=O)c1ccccc1 | -18.4
57 | Cc1ccc(S(=O)(=O)N2CCC(C(N)=O)CC2)c(C)c1C | -12.4
58 | Cc1nc([N+](=O)[O-])c(Br)n1CC(=O)c1ccccc1 | 37.9
59 | CC(=O)Nc1ccc(-n2nnnc2SCC(=O)Nc2cccc(NC(=O)c3ccco3)c2)cc1 | -44.5
60 | COc1ccc(C(=O)Nc2cc(C)ccc2NC(=O)COc2ccccc2)cc1 | -29.8
61 | C=CCn1c(SCC(=O)Nc2nnc(CC)s2)nnc1-c1cccnc1 | -26.2
62 | Cc1ccc(C(=O)NCC(=O)NCC(=O)OCC(=O)c2ccc([N+](=O)[O-])cc2)cc1 | -17.1
63 | CCc1ccccc1NC(=O)c1nnn(CC(=O)Nc2cccc(C)c2C)c1N | -21.5
64 | CC1CC(C)CN(CCCSc2ccccc2)C1 (centres undefined) | -17.9
65 | COc1cccc(NC(=O)CNC(=O)c2cccs2)c1 | 15.6
66 | COCC(=O)N(Cc1ccco1)c1nnc(C2CCOC2)s1 (centres undefined) | -21.9
67 | Cc1ccc(C(C)C)cc1C(=O)CC1(O)C(=O)N(C)c2ccccc21 (centres undefined) | -26.3
68 | COC(=O)CSc1nc(SCc2ccccc2Cl)nc2c1CCCC2 | -9.37
69 | CCOC(=O)c1[nH]c2ccccc2c1NC(=O)C(C)(C)C | -34.2
70 | COc1ccc2nc(Nc3nc4cc5c(cc4s3)OCCO5)sc2c1 | -5.65
71 | NNc1nc2c(-c3cccc(C(F)(F)F)c3)nnn2c2ccccc12 | -12.8
72 | COc1ccc2oc(=O)cc(C)c2c1 | -2.87
73 | COc1cccc(C(=O)Oc2c(CN3CCOCC3)cc(Cl)c3cccnc23)c1 | -4.88
74 | COc1ccccc1N1CCN(C(CNS(=O)(=O)c2ccccc2)c2cccnc2)CC1 (centres undefined) | 7.59
